# Records with an inconclusive call do not appear. Unmarked numbers belong to inactive results. Activity calls are given as the source filed them. The call rests on the fitted dose curve; in most records, active means well fitted cell-killing curve with a large enough effect; inconclusive means small, poorly fitted or top-dose-only effect, or effect the other way; inactive means flat fitted curve, though single readings scatter. Where a SMILES comes first, the peptide text is derived from it. [ ]: non-standard residue; d: D form.
# Test system: Tov112D
# Experiment: Primary qHTS to identify gynecologic anti-cancer compounds using libraries of approved drugs and bioactive compounds (AID 1345084); further: nearly all actives have a fitted effect of over 55% in size
# Details: Gynecologic cancer cell panel viability, ATPlite luminescence, 48 h; series mostly up to 57.5 µM; activity change, negative = cytotoxicity: at the top concentration
# Method in brief: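 Five-concentration response, 48 h; readout is ATP-driven luciferase luminescence.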
# On the % scale 0 is the no-effect control and ±100 the full control effect; potency means the concentration at half of the fitted maximal effect.
Structure (SMILES),"activity change, negative = cytotoxicity",Potency
CN1Cc2c(N)cccc2C(c2ccccc2)C1 (configuration not stated),4.02%,–
C(#Cc1cccc(CN2CCOCC2)c1)CCN1CCCCC1,5.53%,–
C/C=C(\C)C(=O)O[C@H]1[C@H](O)[C@]2(COC(C)=O)[C@H](O)C[C@]3(C)C(=CCC4[C@@]5(C)CC[C@H](O[C@@H]6O[C@H](C(=O)O)[C@@H](O[C@@H]7O[C@H](CO)[C@@H](O)[C@H](O)[C@H]7O)[C@H](O)[C@H]6O[C@@H]6O[C@H](CO)[C@@H](O)[C@H](O)[C@H]6O)[C@](C)(CO)C5CC[C@]43C)[C@@H]2CC1(C)C (some centres not stated),7.17% [at 11.6 µM],–
C[C@]12C=CC(=O)C=C1CC[C@@H]1[C@@H]2[C@@H](O)C[C@@]2(C)[C@H]1CC[C@]2(O)C(=O)COC(=O)CCC(=O)O,9.54%,–
CC1=C2[C@@H]([C@H](C)CC[C@H]2/C=C(\C)C(=O)O)[C@H](O)C1,-6.14%,–
CC(=O)c1c(C)cc(O[C@@H]2O[C@H](CO)[C@@H](O)[C@H](O)[C@H]2O)cc1O,12.2% [at 38.5 µM],–
OC[C@H]1O[C@@H](OCCc2ccc(O)cc2)[C@H](O)[C@@H](O)[C@@H]1O,1.49%,–
C[C@@H]1C[C@H]2[C@@H]3CCC4=CC(=O)C=C[C@]4(C)[C@@]3(F)[C@@H](O)C[C@]2(C)[C@@]1(O)C(=O)COP(=O)(O)O,6.16%,–
CC(=O)N1CCN(NC(=O)c2ccc(F)cc2)CC1,5.67%,–
NC(Cc1c[nH]c2ccccc12)C(=O)NC(CCC(=O)O)C(=O)O (configuration not stated),2.86%,–
CC[C@H](/C=C/[C@@H](C)[C@H]1CC[C@H]2[C@@H]3CC=C4C[C@@H](O)CC[C@]4(C)[C@H]3CC[C@]12C)C(C)C,-1.77% [at 6.55 µM],–
CCOc1ccc(C(Nc2ccccn2)c2ccc3ccc(C)nc3c2O)cc1C (configuration not stated),6.01%,–
COc1cc(C2Oc3c(OC)cc(/C=C/C(=O)OC[C@H]4O[C@@H](OC(C)(C)C(=O)O)[C@H](O)[C@@H](O)[C@@H]4O)cc3C2CO)ccc1O (some centres not stated),3.11% [at 25.3 µM],–
COC1=CC(=O)C[C@@H](C)[C@]12Oc1cc(OC)cc(OC)c1C2=O,1.2% [at 38.5 µM],–
COc1c(C)c(OCC=C(C)C)cc2c1C(=O)NC2=O,5.94%,–
C[C@]12CCC(=O)C=C1[C@@H](O)C[C@@H]1[C@@H]2[C@@H](O)C[C@@]2(C)[C@H]1CC[C@]2(O)C(=O)CO,9.83%,–

Structure (SMILES),"activity change, negative = cytotoxicity",Potency
Cn1c(=O)cc(N2CCCC(N)C2)n(Cc2ccccc2C#N)c1=O (configuration not stated),15.5%,–
CC(=O)O[C@H]1C[C@@H]2[C@]3(CC[C@]4(C)[C@@H](C5(C)CCC(C(C)(C)O)O5)[C@@H](O)C[C@@]24C)C[C@@]32CC[C@H](O[C@@H]3OC[C@@H](O)[C@H](O)[C@H]3O)C(C)(C)[C@H]12 (some centres not stated),-11.1% [at 25.3 µM],–
COc1cc(C[C@H]2COC(=O)[C@@H]2Cc2ccc(O)c(OC)c2)ccc1O,4.43% [at 38.5 µM],–
CCC(=O)NS(=O)(=O)c1ccc(-c2c(-c3ccccc3)noc2C)cc1,-2.2%,–
C=CC(C)(O)CO[C@@H]1O[C@H](CO)[C@@H](O)[C@H](O)[C@H]1O (some centres not stated),-3.41%,–
Clc1ccc(CN[C@H]2CCN(c3ncc(Br)cn3)C2)c(Cl)c1,2.22%,–
CC(C)C(=O)c1cn(CC(=O)COc2ccc(Oc3ccccc3)cc2)c2ccc(C(=O)O)cc12,10.3%,–
CC(C)C1=CC2=CCC3[C@](C)(CCC[C@@]3(C)C(=O)O)C2CC1O (some centres not stated),9.03% [at 38.5 µM],–
CC[C@H]1OC(=O)C[C@@H](O)[C@H](C)[C@@H](O[C@@H]2O[C@H](C)[C@@H](O)[C@H](N(C)C)[C@H]2O)[C@@H](CCN2C[C@H](C)C[C@H](C)C2)C[C@@H](C)C(=O)/C=C/C(C)=C/[C@@H]1CO[C@@H]1O[C@H](C)[C@@H](O)[C@@H](OC)[C@H]1OC,21.4%,–
CC(C)NC[C@H](O)COc1ccc(CCOCC2CC2)cc1,5.33%,–
CC(=O)OC(C)OC(=O)C(C)c1ccc(-c2ccccc2)c(F)c1 (configuration not stated),8.45%,–
C=C1C(=O)O[C@H]2[C@H]1[C@@H](OC(=O)C(C)CO)C[C@@]1(C)[C@H](O)CCC(=O)[C@H]21 (some centres not stated),1.13% [at 38.5 µM],–
CCC(C)(O)C(O)C(=O)OCc1ccc(O[C@@H]2O[C@H](CO)[C@@H](O)[C@H](O)[C@H]2O)c(OC)c1 (some centres not stated),7.08% [at 25.3 µM],–
COc1ccc(C[C@H](N)C(=O)N[C@H]2[C@@H](O)[C@H](n3cnc4c(N(C)C)ncnc43)O[C@@H]2CO)cc1,–,2000 nM (active)
C[C@H](NCc1ccc(OCc2ccccc2F)cc1)C(N)=O,-0.947%,–
CC(=O)N[C@H](Cc1ccc(O)cc1)C(=O)N[C@H](CCCN=C(N)N)C(=O)N[C@H](Cc1ccccc1)C(N)=O (Ac-[dY]-[dR]-[dF]-NH2),6.6%,–
